Inconclusive results are not listed. Active and inactive are the calls of the source. Unless noted, calls come from the whole dose curve; as a rule, active = well fitted curve in the direction sought with a large enough effect; inconclusive = small, poorly fitted or top-dose-only effect, or another doubt; inactive = no such curve, though single readings can be large; an effect the other way counts as inactive or inconclusive.

The nature of test [1]: Primary qHTS for inhibitors of nuclear receptor binding SET domain protein 2 (NSD2) in an isogenic RCH-ACV NSD2 p.E1099K mutant (9B) (AID 1645876). Note: nearly all actives have a fitted effect of over 70% in size. Note: potency is the fitted concentration of half-maximal effect. Background: Quantitative high-throughput screening tests each substance at several concentrations.
The nature of test [2]: Primary qHTS for inhibitors of nuclear receptor binding SET domain protein 2 (NSD2) in an RCH-ACV wild type WT cells (2C) (AID 1645877). Note: nearly all actives have a fitted effect of over 70% in size. Note: potency is the fitted concentration of half-maximal effect.
The test system of the next test is HEK293. Put plainly: Cytotoxic Profiling of Annotated Libraries Using Quantitative High-Throughput Screening (AID 1296008). For max response: % is set by controls: 0 for no effect and ±100 for the full control effect. Note: nearly all actives have a fitted effect of over 60% in size. Note: potency is the fitted concentration of half-maximal effect. Conditions: Five cell lines viability, CellTiter-Glo ATP luminescence, 48-72 h; max response: stronger effect = lower value. The method, boiled down:
(§1)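 Cells exposed to compounds for 48 or 72 hr at 37 degrees Celsius. Viability read as ATP-coupled luminescence with CellTiter-Glo after 10 min at room temperature.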
A general note: ATP-based viability assays read luminescence as a measure of living cells.

For the next test, the system named is KB-3-1. The description is as above. To be noted: Five cell lines viability, CellTiter-Glo ATP luminescence, 48-72 h; max response: stronger effect = lower value. A digest of the protocol: as §1
Test [3] is described as follows: P-glycoprotein substrates identified in KB-8-5-11 adenocarcinoma cell line, qHTS therapeutic library screen (AID 1346987). Note: nearly all actives have a fitted effect of over 65% in size. Note: potency is the fitted concentration of half-maximal effect. A digest of the protocol:
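P-gp-mediated resistance screen: KB-8-5-11 cells treated 72 h with compounds in dose-response. CellTiter-Glo viability.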

Another test deals with CRL-7250. The test is described as follows: Cytotoxic Profiling of Annotated Libraries Using Quantitative High-Throughput Screening (AID 1296008). For max response: % is set by controls: 0 for no effect and ±100 for the full control effect. Note: nearly all actives have a fitted effect of over 60% in size. Note: potency is the fitted concentration of half-maximal effect. To be noted: Five cell lines viability, CellTiter-Glo ATP luminescence, 48-72 h; max response: stronger effect = lower value. A digest of the protocol:
as §1

The test system of test [4] is Zika virus NS2B-NS3 protease (unlinked complex). The test is described as follows: Primary screen GU Rhodamine qHTS for Zika virus inhibitors: Unlinked NS2B-NS3 protease assay (AID 1347159). Note: nearly all actives have a fitted effect of over 60% in size. Note: potency is the fitted concentration of half-maximal effect. The method, boiled down:
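Noncovalent NS2B hydrophilic domain/NS3 protease complex (25 nM final) in 10 mM Tris-HCl pH 8.0, 0.01% Tween 20, preincubated 15 min with compounds (up to 114 microM), then 1.5 microM Rhodamine110 substrate. Fluorescence change over 15 min fitted to 4-parameter Hill.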

The target of test [5] is Cytochrome P450 2D6 (Homo sapiens) (UniProt P10635). The test is described as follows: Cytochrome P450 family 2 subfamily D member 6 (CYP2D6) small molecule antagonists: luciferase biochemical (cell-free) qHTS assay (AID 1645840; active = well fitted curve in the direction sought with a large enough effect in the repeat runs; an effect the other way counts as inactive or inconclusive; note: nearly all actives have a fitted effect of over 55% in size; note: potency is the fitted concentration of half-maximal effect). The method, boiled down: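 P450-Glo luminescent screen: recombinant CYP2D6 enzyme–proluciferin substrate mix preincubated with compound 10 min at room temperature, then NADPH regeneration added for 1 h at room temperature. Detection reagent added for 20 min; luciferin light read as relative luminescence units.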
Chain of Cytochrome P450 2D6 (Homo sapiens) (P10635 whole entry, looked up): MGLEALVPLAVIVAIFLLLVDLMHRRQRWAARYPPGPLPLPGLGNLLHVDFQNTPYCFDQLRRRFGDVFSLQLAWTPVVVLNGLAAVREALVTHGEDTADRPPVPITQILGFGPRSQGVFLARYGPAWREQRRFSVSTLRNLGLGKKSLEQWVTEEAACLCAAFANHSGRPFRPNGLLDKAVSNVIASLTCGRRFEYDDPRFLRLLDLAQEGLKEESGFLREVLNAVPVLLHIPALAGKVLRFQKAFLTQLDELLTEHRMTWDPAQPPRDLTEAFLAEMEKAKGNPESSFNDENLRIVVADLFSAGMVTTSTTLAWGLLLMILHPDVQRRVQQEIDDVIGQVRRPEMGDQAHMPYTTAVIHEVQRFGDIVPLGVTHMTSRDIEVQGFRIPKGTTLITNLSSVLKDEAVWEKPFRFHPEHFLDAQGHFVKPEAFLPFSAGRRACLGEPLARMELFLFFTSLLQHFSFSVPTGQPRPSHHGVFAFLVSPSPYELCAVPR

Test [6] deals with Cytochrome P450 2C9 (Homo sapiens) (UniProt P11712). The test is described as follows: Cytochrome P450 family 2 subfamily C member 9 (CYP2C9) small molecule antagonists: luciferase biochemical (cell-free) qHTS assay (AID 1645842; active = well fitted curve in the direction sought with a large enough effect in the repeat runs; an effect the other way counts as inactive or inconclusive; note: potency is the fitted concentration of half-maximal effect; nearly all actives have a fitted effect of over 55% in size). A digest of the protocol: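 Luminescence, after 20 min with luciferin detection reagent, reflected CYP2C9 turnover during a 1 h NADPH-driven reaction at 37C. Enzyme-substrate mix contained 0.4% bovine serum albumin and was preincubated with compound 10 min at room temperature.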
Chain of Cytochrome P450 2C9 (Homo sapiens) (P11712 whole entry, looked up): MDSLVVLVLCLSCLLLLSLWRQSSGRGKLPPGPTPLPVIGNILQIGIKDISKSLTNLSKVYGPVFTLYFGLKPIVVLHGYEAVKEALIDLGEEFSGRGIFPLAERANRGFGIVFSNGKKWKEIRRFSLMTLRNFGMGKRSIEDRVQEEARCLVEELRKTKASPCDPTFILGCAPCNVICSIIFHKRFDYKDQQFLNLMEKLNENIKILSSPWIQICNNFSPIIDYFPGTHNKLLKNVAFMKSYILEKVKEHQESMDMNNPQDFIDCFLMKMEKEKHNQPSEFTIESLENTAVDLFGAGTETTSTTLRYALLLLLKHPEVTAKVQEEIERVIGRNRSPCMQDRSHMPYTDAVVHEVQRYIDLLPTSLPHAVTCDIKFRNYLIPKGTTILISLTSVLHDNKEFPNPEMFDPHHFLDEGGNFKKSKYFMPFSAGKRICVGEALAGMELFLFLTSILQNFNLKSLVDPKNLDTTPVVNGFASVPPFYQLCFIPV

Test [7] is described as follows: qHTS drug screen for cell cycle checkpoint inhibitors in PARPi-resistant BRCA-mutant ovarian cancer cell lines. (AID 1963452; calls by dose curve). To be noted: PEO1/OlaR viability, CellTiter-Glo luminescence, 96 h, stronger effect = lower value. The method, boiled down: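 PEO1, PEO4 and PEO1/OlaR ovarian cancer cells, 600 per well, exposed 96 h at 37C to a dilution series. Viability read by CellTiter-Glo luminescence, normalized to DMSO and empty wells; activity summarized as Z-AUC.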

A further test has as its system HeLa. Put plainly: Primary qHTS to identify gynecologic anti-cancer compounds using libraries of approved drugs and bioactive compounds (AID 1345084). Note: nearly all actives have a fitted effect of over 55% in size. Note: potency is the fitted concentration of half-maximal effect. Conditions: Gynecologic cancer cell panel viability, ATPlite luminescence, 48 h; series mostly up to 57.5 µM. A digest of the protocol: (§2)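 In this quantitative HTS, cell killing is estimated from loss of ATP-dependent luciferase light. Cells see five compound concentrations over a 48 h exposure.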

For another test, the system named is SKOV3. The test is described as above. To be noted: Gynecologic cancer cell panel viability, ATPlite luminescence, 48 h; series mostly up to 57.5 µM. A digest of the protocol: as §2
Another test concerns HACAT. Put plainly: qHTS assay to identify novel small-molecules to repurpose for Merkel cell carcinoma treatment (AID 1296009). Note: nearly all actives have a fitted effect of over 60% in size. To be noted: MCC and control cell lines, CellTiter-Glo viability, 72 h; at 44.8 µM (top of the series) unless noted. A digest of the protocol:
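Cells were incubated with compound for 72 hr at 37 degree celsius before CellTiter-Glo addition. Luminescence was normalized with no-cell wells as full cytotoxicity and DMSO as baseline.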

Where [8] appears, read: measured here: PEO1 parental Z-AUC.

In the case of `CC[C@@H]1/C=C/C=C/C[C@H](C)C(O)[C@](C)(O)C(=O)[C@H](C)C(O)[C@H](C)C(=O)[C@H](C)[C@@H](O)[C@H](C)/C=C/C(=O)O[C@H]2[C@@H](C)[C@@H](CC1)O[C@]1(O[C@H](C[C@H](C)O)[C@H](C)CC1=O)[C@@H]2C` (some centres not stated), the Potency was 0.123 µM (active) in [1], 0.138 µM (active) in test [2], 0.0174 µM (active) in the test on HEK293 and 0.0491 µM (active) with KB-3-1.
With `CC[C@@H](C)[C@H]1C(=O)O[C@H](C(C)C)C(=O)N(C)[C@@H](C(C)C)C(=O)O[C@H](C(C)C)C(=O)N(C)[C@@H](C(C)C)C(=O)O[C@H](C(C)C)C(=O)N1C`, the Potency in test [3] was 4.32 µM (active); in test [1], 2.16 µM (active); in test [2], 1.53 µM (active); in the test with CRL-7250, 3.85 µM (active).
For the compound `C[C@H](Nc1ncnc2nc[nH]c12)c1nc2ccc(F)cc2c(=O)n1-c1ccccc1`, the Potency result (in [4]; in the test on HeLa; in the test with SKOV3) was “inactive” each time. The Potency was 15.1 µM (active) in test [5] and 12 µM (active) in [6]. In addition, the Z-AUC in test [7] was 0.252 (inactive); in test [7] (setting [8]), 0.609; in test [7] (measured here: PEO4 Z-AUC) it was 0.915. Besides, the max response was -36.2% (inactive) in the test with CRL-7250 and -3.18% (inactive) in the test on KB-3-1.
Take `C[C@]12CC[C@H](O[C@@H]3O[C@H](CO)[C@@H](O)[C@H](O)[C@H]3O)CC1=CC[C@@H]1C2CC[C@]2(C)[C@@H](C3=CC(=O)OC3)CC[C@]12O` (some centres not stated): the Potency in [3] was 4.85 µM (active); in test [1] it was 2.42 µM (active); in test [2], 5.41 µM (active); in the test on CRL-7250 it was 3.43 µM (active). Also, the Potency result in test [4] was “inactive”.
`C=C1C(=O)OC2/C=C(\COO)CC/C=C(\COC(C)=O)CC(OC(=O)C(C)CC)C12` (configuration not stated): the Potency result (in test [4]; in the test with HeLa) was “inactive” throughout. The Potency in [1] was 6.32 µM (active); in test [2], 3.55 µM (active); in the test on CRL-7250, 7.96 µM (active). Moreover, in the test on HACAT, the outcome was “inactive [at 17.4 µM]”.
For `CC/C=C/C=C/C1(C)OC(OC)=C(C(=O)C2C(C)C(=O)c3cc(OC)c(O)c(O)c3C2(C)O)C1=O` (configuration not stated), the Potency in [4] is 6.31 µM (active); in test [2] it was 7.09 µM (active). In addition, the max response in the test with CRL-7250 was -16.8% (inactive). The Potency entry with HeLa is “inactive”.
For the compound `C[C@]12CC[C@H](O)CC1=CC[C@@H]1C2CC[C@]2(C)[C@@H](C3=CC(=O)OC3)CC[C@]12O` (some centres not stated), the Potency in test [3] was 10.1 µM (active); in [1], 3.19 µM (active); in test [2] it was 4.5 µM (active); in the test with CRL-7250, 5.08 µM (active). For the same compound, the Potency result in test [4] was “inactive”.
Regarding `C[C@@H]1O[C@@H](O[C@H]2CC[C@@]3(C)C(CC[C@@H]4C3CC[C@]3(C)[C@@H](C5=CC(=O)OC5)CC[C@]43O)C2)[C@H](O[C@@H]2O[C@H](CO)[C@@H](O)[C@H](O)[C@H]2O)[C@H](O)[C@H]1O` (some centres not stated), the Potency in [3] is 0.485 µM (active); in test [1], 0.171 µM (active); in [2], 0.483 µM (active); in the test on HEK293, 0.485 µM (active); in the test on KB-3-1, 0.862 µM (active); in the test with SKOV3, 2.24 µM (active). For the same compound, the Potency result in test [4] is “inactive”.
In the case of `CCOC(=O)c1ccc(-c2ccc(OC(=O)N(C)Cc3cccc(-c4ccncc4)c3)cc2)cc1`, the Potency entry (in [3]; in [4]; in [1]; in test [2]; in the test on HeLa; in the test on SKOV3) was “inactive” in each case. The Potency in test [5] was 6.74 µM (active); in [6] it was 0.952 µM (active); in the test on HEK293 it was 9.2 µM (active). Also, the max response in the test with KB-3-1 is 1.19% (inactive).
`NC(=O)[C@@H](CC1CC1)[C@@H](CCC(F)(F)F)C(=O)N[C@H]1N=C(c2ccccc2)c2cccc(F)c2NC1=O`: the Potency result (in test [3]; in [4]; in [5]; in [1]; in test [2]; in the test on HeLa) was “inactive” throughout. Besides, the Potency entry with SKOV3 is “inactive”. For the same compound, the Z-AUC in test [7] was -1.08 (inactive); in test [7] (setting [8]) it was -0.643; in test [7] (measured here: PEO4 Z-AUC), -1.43. Also, the max response with HEK293 was 0.706% (inactive); in the test with KB-3-1, 4.24% (inactive).

For the origin of these results see PubChem BioAssay (NCATS).
